Our source for the growth inhibition values is PubChem BioAssay (NCI).

About 79,000 compounds went through this panel and 15% of them were active in at least one assay; those are over-represented in the sample as a whole. A number with no mark means an inactive call. Activity calls are given as the source filed them. Rule as the data show it: active = growth inhibition above about 70%; inactive = the rest.

A short description of assay [1]: NCI Yeast Anticancer Drug Screen. Data for the rad50 strain (AID 155).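 Also: 0% = growth of vehicle-only cultures of the same strain.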 The conditions noted are these: S. cerevisiae rad50 strain growth inhibition, hits give high values. The method, boiled down:
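A DNA repair-deficient yeast mutant serves as the test organism; compound-induced growth inhibition is calculated against vehicle-treated cells.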

The nature of assay [2]: NCI Yeast Anticancer Drug Screen. Data for the mec2-1 strain (AID 157). The conditions noted are these: S. cerevisiae mec2-1 strain, hits give high values. The method, boiled down: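 Using mec2-1 yeast: add compound, measure growth, express inhibition versus vehicle-treated cultures.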
Assay [3] can be described thus: NCI Yeast Anticancer Drug Screen. Data for the sgs1 mgt1 strain (AID 161).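 Also: 0% = growth of cultures given vehicle only.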 The conditions noted are these: S. cerevisiae sgs1 mgt1 strain, hits give high values. In outline:
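Compounds are added to genetically altered yeast, and growth is compared with cultures given vehicle alone to give percent inhibition.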

Assay [4] is described as follows: NCI Yeast Anticancer Drug Screen. Data for the cln2 rad14 strain (AID 165).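 Also: 0% = growth equal to vehicle treated cultures.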 The conditions noted are these: S. cerevisiae cln2 rad14 strain, hits give high values. In outline: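 Yeast strain cln2 rad14, bearing defects in cell cycle control and DNA repair, serves as the test system; values reflect growth inhibition compared with vehicle.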
The nature of assay [5]: NCI Yeast Anticancer Drug Screen. Data for the bub3 strain (AID 167). The conditions noted are these: S. cerevisiae bub3 mutant strain, hits give high values. In outline: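 Inhibition values come from growth of compound-treated mutant yeast normalised to vehicle-treated controls.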
Assay [6] can be described thus: NCI Yeast Anticancer Drug Screen. Data for the mlh1 rad18 strain (AID 175). The conditions noted are these: S. cerevisiae mlh1 rad18 strain growth inhibition, hits give high values. In outline: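 Steps: expose repair-defective yeast to compound; measure growth; express inhibition against vehicle-treated controls.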
[7] abbreviates: at 5.0 µM (retest, dose inferred, filed as 0.5).
The mark [8] stands for this setting: at 50.0 µM (retest, dose inferred, filed as 5.0).

With `Clc1ccc(C2=C(c3ccccc3)C(c3ccc(Cl)cc3)N3C(=N[C@H]4CCCC[C@@H]43)N2)cc1` (stereo not given in full), the growth inhibition in assay [1] (setting [7]) is 4%; in assay [1] (setting [8]), 15%; in assay [1] (at 50.0 µM), 88.2% (active); in assay [2] (setting [7]), 9%; in assay [2] (setting [8]) it was 7%; in assay [2] (at 50.0 µM), 88.4% (active). Besides, the growth inhibition in assay [3] (setting [7]) was -14%; in assay [3] (setting [8]), -27%; in assay [3] (at 50.0 µM), 89.3% (active); in assay [4] (setting [7]) it was -1%; in assay [4] (setting [8]), -5%; in assay [4] (at 50.0 µM), 90% (active). For the same compound, the growth inhibition was -1% in assay [5] (setting [7]); -1% in assay [5] (setting [8]); 87.7% (active) in assay [5] (at 50.0 µM); 7% in assay [6] (setting [7]); 7% in assay [6] (setting [8]); 91.5% (active) in assay [6] (at 50.0 µM).
Regarding `Nc1ccc(-c2cccc(-c3ccccc3)c2)cc1`, the growth inhibition is -8% in assay [1] (setting [7]); 94% (active) in assay [1] (setting [8]); 98% (active) in assay [1] (at 50.0 µM); -11% in assay [2] (setting [7]); 94% (active) in assay [2] (setting [8]); 97.7% (active) in assay [2] (at 50.0 µM). Besides, the growth inhibition in assay [3] (setting [7]) was -11%; in assay [3] (setting [8]) it was 97% (active); in assay [3] (at 50.0 µM), 96.2% (active); in assay [4] (setting [7]), -40%; in assay [4] (setting [8]), 96% (active); in assay [4] (at 50.0 µM) it was 98.7% (active). Further, the growth inhibition in assay [5] (setting [7]) is -15%; in assay [5] (setting [8]) it was 97% (active); in assay [5] (at 50.0 µM), 98.3% (active); in assay [6] (setting [7]) it was -27%; in assay [6] (setting [8]) it was 97% (active); in assay [6] (at 50.0 µM), 97.6% (active).
For the compound `CC(N1CCOCC1)C(O)(c1ccccc1)c1ccccn1` (stereo not given), the growth inhibition in assay [1] (setting [7]) is 3%; in assay [1] (setting [8]), 10%; in assay [1] (at 50.0 µM), -19.4%; in assay [2] (setting [7]), -1%; in assay [2] (setting [8]) it was -15%; in assay [2] (at 50.0 µM) it was -35.9%. The growth inhibition was -4% in assay [3] (setting [7]); -15% in assay [3] (setting [8]); -32.6% in assay [3] (at 50.0 µM); 24% in assay [4] (setting [7]); -1% in assay [4] (setting [8]); 60.2% in assay [4] (at 50.0 µM). Further, the growth inhibition in assay [5] (setting [7]) is -2%; in assay [5] (setting [8]) it was -15%; in assay [5] (at 50.0 µM) it was -42.4%; in assay [6] (setting [7]), 4%; in assay [6] (setting [8]), 19%; in assay [6] (at 50.0 µM), 2.75%.
Take `Clc1ccc(C(c2ccc(Cl)cc2)c2cncnc2)cc1`: the growth inhibition is 18% in assay [1] (setting [7]); 96% (active) in assay [1] (setting [8]); 89.8% (active) in assay [1] (at 50.0 µM); 6% in assay [2] (setting [7]); 99% (active) in assay [2] (setting [8]); 90% (active) in assay [2] (at 50.0 µM). Further, the growth inhibition was 15% in assay [3] (setting [7]); 95% (active) in assay [3] (setting [8]); 89.4% (active) in assay [3] (at 50.0 µM); 10% in assay [4] (setting [7]); 98% (active) in assay [4] (setting [8]); 89.2% (active) in assay [4] (at 50.0 µM). The growth inhibition in assay [5] (setting [7]) is 40%; in assay [5] (setting [8]), 97% (active); in assay [5] (at 50.0 µM), 84.2% (active); in assay [6] (setting [7]), 13%; in assay [6] (setting [8]) it was 97% (active); in assay [6] (at 50.0 µM), 86.8% (active).
Consider `CCCCC(/C=N\NC(=O)c1ccc[n+](C)c1)=C/c1ccccc1`, for which the growth inhibition in assay [1] (setting [7]) was 18%; in assay [1] (setting [8]) it was 1%; in assay [1] (at 50.0 µM), 88.3% (active); in assay [2] (setting [7]) it was 1%; in assay [2] (setting [8]) it was -3%; in assay [2] (at 50.0 µM), 95.4% (active). In addition, the growth inhibition in assay [3] (setting [7]) was -6%; in assay [3] (setting [8]) it was -3%; in assay [3] (at 50.0 µM), 88.7% (active); in assay [4] (setting [7]), -2%; in assay [4] (setting [8]), -5%; in assay [4] (at 50.0 µM) it was 18.5%. For the same compound, the growth inhibition in assay [5] (setting [7]) was -4%; in assay [5] (setting [8]), -7%; in assay [5] (at 50.0 µM) it was 94.5% (active); in assay [6] (setting [7]) it was -1%; in assay [6] (setting [8]), 16%; in assay [6] (at 50.0 µM) it was 90.6% (active).
Turning to `CCOc1ccnc2c(C)c3c([nH]c4ccccc43)c(C)c12`, the growth inhibition in assay [1] (setting [7]) was 50%; in assay [1] (setting [8]), 99% (active); in assay [1] (at 50.0 µM), 99.2% (active); in assay [2] (setting [7]) it was 23%; in assay [2] (setting [8]), 99% (active); in assay [2] (at 50.0 µM), 99.5% (active). For the same compound, the growth inhibition was 29% in assay [3] (setting [7]); 52% in assay [3] (setting [8]); 99.2% (active) in assay [3] (at 50.0 µM); 14% in assay [4] (setting [7]); 97% (active) in assay [4] (setting [8]); 99% (active) in assay [4] (at 50.0 µM). The growth inhibition is 11% in assay [5] (setting [7]); 99% (active) in assay [5] (setting [8]); 99.3% (active) in assay [5] (at 50.0 µM); 16% in assay [6] (setting [7]); 99% (active) in assay [6] (setting [8]); 99.3% (active) in assay [6] (at 50.0 µM).
On to `COc1ccc(C2SC(N)=Nc3c2c(C)nn3C(=O)c2ccccc2O)cc1OC` (stereo not given), for which the growth inhibition in assay [1] (setting [7]) was -9%; in assay [1] (setting [8]), 74% (active); in assay [1] (at 50.0 µM), 53.3%; in assay [2] (setting [7]), -15%; in assay [2] (setting [8]), 81% (active); in assay [2] (at 50.0 µM), 35.2%. The growth inhibition in assay [3] (setting [7]) is -8%; in assay [3] (setting [8]), 70% (active); in assay [3] (at 50.0 µM), 75.3% (active); in assay [4] (setting [7]), -20%; in assay [4] (setting [8]) it was 24%; in assay [4] (at 50.0 µM) it was -19%. Also, the growth inhibition in assay [5] (setting [7]) was -19%; in assay [5] (setting [8]), 31%; in assay [5] (at 50.0 µM), 74.3% (active); in assay [6] (setting [7]), 1%; in assay [6] (setting [8]), 91% (active); in assay [6] (at 50.0 µM) it was 65.5%.
Regarding `C[P+](c1ccccc1)(c1ccc(Cl)cc1)c1ccc(Cl)cc1`, the growth inhibition in assay [1] (setting [7]) was -26%; in assay [1] (setting [8]) it was 72% (active); in assay [1] (at 50.0 µM), 50.6%; in assay [2] (setting [7]) it was -3%; in assay [2] (setting [8]), 28%; in assay [2] (at 50.0 µM), 28.7%. For the same compound, the growth inhibition in assay [3] (setting [7]) was 0%; in assay [3] (setting [8]), 81% (active); in assay [3] (at 50.0 µM), 71.9% (active); in assay [4] (setting [7]) it was -3%; in assay [4] (setting [8]), 1%; in assay [4] (at 50.0 µM) it was -39.3%. Moreover, the growth inhibition is -1% in assay [5] (setting [7]); 75% (active) in assay [5] (setting [8]); 69.5% in assay [5] (at 50.0 µM); 12% in assay [6] (setting [7]); 59% in assay [6] (setting [8]); 46.9% in assay [6] (at 50.0 µM).
As for `C=C(Br)CN(C)CC(=C)Br`, the growth inhibition in assay [1] (setting [7]) is 0%; in assay [1] (setting [8]) it was 40%; in assay [1] (at 50.0 µM), 82% (active); in assay [2] (setting [7]), 7%; in assay [2] (setting [8]), -19%; in assay [2] (at 50.0 µM), -17.1%. For the same compound, the growth inhibition is 4% in assay [3] (setting [7]); -10% in assay [3] (setting [8]); 22.2% in assay [3] (at 50.0 µM); -15% in assay [4] (setting [7]); -50% in assay [4] (setting [8]); 0.15% in assay [4] (at 50.0 µM). Further, the growth inhibition was -2% in assay [5] (setting [7]); 5% in assay [5] (setting [8]); -15% in assay [5] (at 50.0 µM); -6% in assay [6] (setting [7]); 25% in assay [6] (setting [8]); 62.5% in assay [6] (at 50.0 µM).
With `CC1(C)CC(O)C(O)C1` (stereo not given), the growth inhibition in assay [1] (setting [7]) is -2%; in assay [1] (setting [8]), -2%; in assay [1] (at 50.0 µM) it was -4%; in assay [2] (setting [7]), 2%; in assay [2] (setting [8]), 0%; in assay [2] (at 50.0 µM), 7.25%. Also, the growth inhibition in assay [3] (setting [7]) is 0%; in assay [3] (setting [8]) it was -1%; in assay [3] (at 50.0 µM), 12.6%; in assay [4] (setting [7]), -2%; in assay [4] (setting [8]) it was -13%; in assay [4] (at 50.0 µM) it was 67.5%. Besides, the growth inhibition in assay [5] (setting [7]) was 2%; in assay [5] (setting [8]) it was 11%; in assay [5] (at 50.0 µM), -1.7%; in assay [6] (setting [7]) it was -1%; in assay [6] (setting [8]), -4%; in assay [6] (at 50.0 µM) it was -5.6%.
